The results in this text go back to PubChem BioAssay AID1224853 (National Center for Advancing Translational Sciences (NCATS), 2016).

Inconclusive results are not listed. Active and inactive are the calls of the source. The call rests on the fitted dose curve; in most records, active means well fitted inhibition curve with a large enough effect; inconclusive means small, poorly fitted or top-dose-only effect; inactive means no such curve, though single readings can be large or run the other way.

This assay in a line: Confirmation assay for measurement of the activity of small molecule inhibitors on Zika virus induced Caspase-3 activity in human astrocytoma cells. As to conditions: SNB-19 ZIKV-induced caspase-3/7, luminescence, 6 h; series mostly up to 46.1 µM. The source says:
National Center for Advancing Translational Sciences [NCATS] Johns Hopkins University School of Medicine Florida State University Assay Overview: Increase in the Caspase-3 activity indicates an activation of apoptosis cell death pathway caused by Zika virus infection in certain types of neuronal cells including human neural progenitor cells (hNPCs), astrocytes, and astrocytoma cell line (SNB-19). This cell-based caspase-3 activity assay measures the increased caspase-3 activity in the astrocytoma cell line (SNB-19) after a 6-hour Zika virus infection with a luminescence readout. A decrease in the luminescence signal in this assay by small molecule treatment indicates an inhibitory effect of that small molecule on the Zika virus induced caspase-3 activity that may correlate with its effect on reduction of Zika virus caused cell death.
Assay Protocol Summary: The medium for SNB-19 cells is composed of RPMI 1640 (ATCC, Cat.# 30-2001), 10% fetal bovine serum (FBS) (GE healthcare Life Sciences, Cat.# SH30071.03), and 1% Pen/Strep (Gibco, Cat.# 15140-122). A Caspase-Glo 3/7 assay kit (catalog number G8092; Promega, Madison, WI) was used to detect caspase-3 activity induced by Zika virus infection in human cells. The reagent mixture was reconstituted as described in the protocol from the manufacturer. Polystyrene tissue culture treated and PDL coated white plates were obtained from Greiner Bio-One (Monroe, NC). Cells were seeded in 384- or 1536-well assay plates and cultured at 37 C with 5% CO2 for 16 to 20 hours. The typical cell seeding density in the 1536-well plate assay is 250 cells/well in 3ul medium for SNB-19 cells in tissue culture treated plates. Compounds were added to cells and incubated for one hour before addition of ZIKV solution to cells (2 FFU/cell). After incubation at 37 C with 5% CO2 for 6 hours, the reagent mixture of Caspase-Glo 3/7 assay kit was added to each well, followed by incubation at room temperature for 30 minutes. The luminescence intensity of the assay plates was measured using a ViewLux plate reader (PerkinElmer). Data were normalized by using the cell-containing wells without ZIKV as a negative control (0% induction of caspase 3/7 activity) and wells containing ZIKV infected cells (Caspase-3 activity induced) as a positive control (100% induction of caspase 3 activity). The percentage inhibitions of the increased Caspase-3 activity by small molecule inhibitors were then calculated.
Turning to `O=C(Nc1cc2cc[nH]c2cn1)c1ccccc1`, the Potency was 4.35 µM (active). For the compound `C[C@H](NC(=O)C(=O)Nc1ccccc1C(C)(C)C)C(=O)N[C@@H](CC(=O)O)C(=O)COc1c(F)c(F)cc(F)c1F`, the Potency is 0.615 µM (active).

`CC1=C(CO)C(=O)O[C@@H]([C@@H](C)[C@H]2CC[C@H]3[C@@H]4C[C@H]5O[C@]56[C@@H](O)C=CC(=O)[C@]6(C)[C@@H]4CC[C@]23C)C1`: the Potency result was “inactive”.

Turning to `C/C(=N\O)c1ccc(OCC(=O)N2CCCCC2)cc1`, the Potency is 8.69 µM (active).

On to `CCCS(=O)c1ccc2nc(NC(=O)OC)[nH]c2c1` (stereo not given), for which the Potency was 21.8 µM (active). To `CC(=O)Nc1ccc([C@H](C)C(=O)Nc2ncc(C(C)C)s2)cc1` belongs 9.75 µM (active); to `CN(C)c1ccc2cc(C(=O)N[C@@H](CCCN=C(N)CCl)C(=O)NCc3ccccc3)ccc2c1`, “inactive”; to `c1ccc2[nH]c(-c3cscn3)nc2c1`, 12.3 µM (active). Take `O=C(OCc1ccccc1)c1ccc(O)cc1`: the Potency is 19.5 µM (active). In the case of `CC(C)c1ccc2oc3nc(N)c(C(=O)O)cc3c(=O)c2c1`, the Potency is 1.95 µM (active). The figure for `COc1cc2nc(N3CCN(C(=O)C4CCCO4)CC3)nc(N)c2cc1OC` (stereo not given) is 17.3 µM (active).

Take `O=C(Nc1ccc(C(=O)O)c(O)c1)c1ccccc1`: the Potency is 6.15 µM (active). Regarding `COCCn1c2c([n+](Cc3cnccn3)c1C)C(=O)c1ccccc1C2=O`, the Potency was 4.89 µM (active). The figure for `CN(C)c1ccc(/C=C2\C(=O)Nc3ccccc32)cc1` is 10.9 µM (active); for `Cc1cccc(C#Cc2ccccc2)n1` it is 4.89 µM (active).

Regarding `CN(C)CCCSc1ccccc1NC(=O)/C=C/c1ccccc1`, the Potency is 8.69 µM (active). For `Cc1oncc1C(=O)Nc1ccc(C(F)(F)F)cc1`, the Potency is 3.08 µM (active). The figure for `O=C(Nc1ncc([N+](=O)[O-])s1)c1cccs1` is 1.73 µM (active).

In the case of `c1ccc(CCNc2nc(-c3ccccc3)cs2)cc1`, the Potency was 15.5 µM (active). To `O=C(Nc1ccc([N+](=O)[O-])cc1Cl)c1cc(Cl)ccc1O` belongs 1.95 µM (active); to `COc1ccc(-c2cc(=O)c3c(O)cc(O)cc3o2)cc1O`, 13.8 µM (active). To `CCCCCCCC/C=C/C(=O)O` belongs “inactive”.

With `COc1cc(NC(C)CCCN)c2ncccc2c1` (stereo not given), the Potency entry is “inactive”. For `Cc1ccc(O)c(N=Nc2ccccc2)n1`, the Potency is 5.48 µM (active). To `CC(C)(C)COc1ccc(-n2cc(C(=O)O)cn2)cc1C#N` belongs 25.1 µM (active); to `O=C1C[C@@H](c2ccc(O)cc2)Oc2cc(O)cc(O)c21`, 15.5 µM (active); to `CCCC(=O)OC[C@@H](OC(=O)CCC)[C@@H](OC(=O)CCC)[C@H](Cn1c2nc(=O)[nH]c(=O)c-2nc2cc(C)c(C)cc21)OC(=O)CCC`, “inactive”. The entry for `CC1(C)Cc2c(sc(NC(=S)NC(=O)c3ccccc3)c2C(=O)O)CO1` is “inactive”; for `O=S(=O)(O)c1ccc2nc(-c3ccccc3)[nH]c2c1` it is 1.73 µM (active); for `Nc1ncnc2c1ncn2[C@@H]1O[C@@H](CO)[C@H](O)[C@H]1O` it is “inactive”. To `CC(O)=C(C#N)C(=O)Nc1ccc(C(F)(F)F)cc1` belongs 0.869 µM (active); to `COc1ccnc2c1CCCCC2S(=O)c1nc2ccccc2[nH]1` (stereo not given), “inactive”; to `CCCCCNC(=O)N1CCC(CN(Cc2ccc(Cl)cc2)Cc2ccc([N+](=O)[O-])s2)C1` (stereo not given), “inactive”. For `Nc1ccc2c(c1)CN1C(=O)c3ccccc3C1=N2`, the Potency is 3.37 µM (active). Turning to `Oc1cc(O)cc(/C=C/c2ccc(O)c(O)c2)c1`, the Potency is 6.15 µM (active). Turning to `Cc1c(N)c(=O)n(-c2ccccc2)n1C`, the Potency result is “inactive”. The figure for `COc1ccc(-c2cc(=S)ss2)cc1` is 15.5 µM (active); for `COc1ccc(CC2=NN3C([C@@H](CCc4ccccc4)[C@@H](C)O)=NC(C)C3C(=O)N2)cc1OC` (stereo not given in full) it is “inactive”; for `O=C(O)c1cc([N+](=O)[O-])ccc1NCCCc1ccccc1` it is 19.5 µM (active). In the case of `O=C(O)[C@@H](c1ccc(OCc2ccc3ccccc3n2)cc1)C1CCCC1`, the Potency was 13.8 µM (active).
